Laboratory results as given in PubChem BioAssay.
Where “and” joins values, the source holds several entries; their conditions need not be identical. Equal values may be shown once. Calls of active or inactive are those of the source.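 How the source made its calls, unless noted: active means compounds whose cell count with miR-34 switched on is under 0.7 times the count with it off; inactive means the rest.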

Assays:
[1] = compounds altering viability of human ES cells (AID 493140; call rule not given here;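 further: cells exposed to compounds for four days before counting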); conditions: human embryonic stem cell survival screen; stronger effect = higher value
[2] = P. berghei load reduction in hepatocytes – cell-based, HepG2, luciferase luminescence, HepG2 viability, primary screen (AID 624349; in the data active means parasite load remaining mostly below about 12%, no sharp cut-off; inactive means mostly above about 10%;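 further: 100% = mean of DMSO negative control wells on the same plate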); conditions: P. berghei liver stage in HepG2, luciferase luminescence, concentration not given here; parasite load remaining: stronger effect = lower value; viability: measured here: HepG2 viability without parasites
[3] = Wnt pathway potentiators raising nuclear beta-catenin – imaging, WNT3A-conditioned medium, mouse C2C12, NPC library, primary screen (AID 1117326; in the data active means nuclear beta-catenin stimulation mostly above about 4.2%, no sharp cut-off; inactive means mostly below about 10%); conditions: stronger effect = higher value
[4] = stimulators of insulin release from INS-1E, primary screen, cell-based, 5 mM glucose, NPC library (AID 1117329;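 active means compound raises insulin release from rat beta cells at 5 mM glucose, no numeric limit stated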); conditions: rat INS-1E insulin secretion, at 10 µM, stronger effect = higher value
[5] = growth inhibition of GSK3B-pretreated HCT116 cells – cell-based, CellTiter-Glo, 0.2 to 20 µM (AID 1117336;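 active means compounds lowering colon cancer cell viability after pretreatment blocking the GSK3B kinase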); conditions: HCT116 viability after GSK3B inhibitor, at 20 µM, stronger effect = higher value
[6] = inhibition of endothelial tube formation, primary screen, imaging, VEGF stimulated, CD31 staining, tube area, NPC library (AID 1117340;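 active means compound that reduces growth-factor-driven endothelial tube area in a mixed cell culture, no cutoff stated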); conditions: VEGF-stimulated ADSC/ECFC co-culture, at 10 µM, stronger effect = higher value
[7] = GLP1 release stimulators, primary, NCI-H716, NPC library (AID 1117341;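 active means compound raises GLP1 secretion from the human gut endocrine cells, with no numeric limit stated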); conditions: NCI-H716 cells, at 10 µM, stronger effect = higher value
[8] = HCT116 colon cancer cell growth inhibition, primary screen, CellTiter-Glo luminescence, NPC library (AID 1117342;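 active means compounds that lower survival of HCT116 colon cancer cells in the luminescence readout, no numeric limit stated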); conditions: at 20 µM (top of the series)
[9] = reduced SW480 viability measured with CellTiter-Glo, NPC library, primary (AID 1117343;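 active means compounds that lower viability of the colon cancer cells in the luminescence readout, with no numeric limit stated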); conditions: CellTiter-Glo luminescence; at 20 µM (top of the series) unless noted
[10] = NPC library primary testing for decreased DLD-1 cell viability via CellTiter-Glo (AID 1117346;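 active means compounds that lower survival of DLD-1 colon cancer cells in the luminescence readout, no cutoff given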); conditions: DLD-1 viability, CellTiter-Glo luminescence; at 20 µM (top of the series)
[11] = EMT-state selective cytotoxicity in co-culture – imaging, PC-3E GFP, TEM4-18 mCherry, primary screen (AID 1345086;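 active means compounds killing one labelled cell type while sparing the other, by normalised counts and ratio limits, not self-fluorescent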;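 on all read-outs here: cells exposed to compound for 72 h before imaging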;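 on red/green cell ratio (normalised): normalised mesenchymal count divided by normalised epithelial count so high means epithelial killing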); conditions: PC-3E GFP / TEM4-18 mCherry co-culture, imaging cell counts, at 1 µM; for red/green cell ratio (normalised): actives lie on both sides, counts scaled to control wells, 1 = unselective
[12] = viability loss with induced miR-34 in A549 – imaging, A549 dox-inducible miR-34, nuclei and caspase counts, primary screen (AID 1347080); conditions: A549 miR-34 inducible, Hoechst nuclei count, 48 h
[13] = MELAS cybrid and Rieske KO viability enhancers – cell-based, MELAS cybrids, Rieske KO mouse fibroblasts, CellTiter-Glo, primary screen (AID 1508586;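 active means mean z-score across replicates of 1.96 or higher in either the MELAS or the Rieske mutant cell line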;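 further: z relative to plate mean and SD of compound and empty wells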); conditions: low glucose
[14] = target: NAD(+) hydrolase SARM1 (Homo sapiens) (UniProt Q6SZW1); assay: blocking NAD cleavage by SARM1 SAM-TIR – cell lysate, NAD-Glo luminescence (AID 1508614;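 active means compound whose remaining NAD level is above about 45 nM, limit read from the data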); conditions: SAM-TIR HEK293T lysate NADase, at 1 µM, stronger effect = higher value
[15] = growth inhibition, single agent or in combination, cell-based, chromothripsis tumors, cisplatin or BGB combos (AID 1671449; in the data active means inhibition above about 80%;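 further: cells exposed for 96 hours; 0% = vehicle DMSO and 100% = killing by high DMSO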); conditions: LFS_MB_P medulloblastoma cells
[16] = growth inhibition, single agent and combos, cell-based, chromothripsis tumors, cisplatin or BGB combos (AID 1671450; in the data active means inhibition above about 80%;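 further: cells exposed to compound for four days; 0% = vehicle DMSO and 100% = cell killing by high DMSO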); conditions: HDN33 neuroblastoma cells, stronger effect = higher value
[17] = growth inhibition, single agents and combos, ICB984, cell-based, cisplatin or BGB combos, synergistic combos for chromothripsis tumors (AID 1671451; call rule not given here;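 further: cells exposed for 96 hours before readout; 0% = vehicle DMSO and 100% = killing by high DMSO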); conditions: ICB984 medulloblastoma cells, drug combinations, stronger effect = higher value
[18] = growth inhibition, single agents and combos, HTB85, cell-based, BGB or cisplatin IC20 combos, synergistic combos for chromothripsis tumors (AID 1671453; in the data active means inhibition above about 80%;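 further: cells exposed for 96 hours before readout; 0% = vehicle DMSO and 100% = high DMSO killing control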); conditions: HTB85 osteosarcoma cells, drug combinations, stronger effect = higher value
[19] = growth inhibition, MDA-MB-436, cell-based, BGB or cisplatin combos, synergistic combos for chromothripsis tumors (AID 1671458; call rule not given here;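 further: cells exposed for 96 hours; 0% = vehicle DMSO and 100% = killing by high DMSO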); conditions: MDA-MB-436 breast carcinoma growth inhibition, drug combinations, stronger effect = higher value
[20] = measured here: epithelial PC-3E GFP cell survival
[21] = measured here: mesenchymal TEM4-18 mCherry cell survival
[22] = stronger effect = lower value, cell number ratio, induced over uninduced
[23] = measured here: relative caspase fold change +Dox/-Dox
[24] = measured here: total cells with miR-34 induction, stronger effect = lower value
[25] = measured here: total cells without miR-34 induction
[26] = MELAS cybrid survival, CellTiter-Glo 48 h, stronger effect = higher value
[27] = Rieske KO mouse fibroblast survival, CellTiter-Glo 72 h

NAD(+) hydrolase SARM1 (Homo sapiens), sequence (Q6SZW1 whole entry, looked up): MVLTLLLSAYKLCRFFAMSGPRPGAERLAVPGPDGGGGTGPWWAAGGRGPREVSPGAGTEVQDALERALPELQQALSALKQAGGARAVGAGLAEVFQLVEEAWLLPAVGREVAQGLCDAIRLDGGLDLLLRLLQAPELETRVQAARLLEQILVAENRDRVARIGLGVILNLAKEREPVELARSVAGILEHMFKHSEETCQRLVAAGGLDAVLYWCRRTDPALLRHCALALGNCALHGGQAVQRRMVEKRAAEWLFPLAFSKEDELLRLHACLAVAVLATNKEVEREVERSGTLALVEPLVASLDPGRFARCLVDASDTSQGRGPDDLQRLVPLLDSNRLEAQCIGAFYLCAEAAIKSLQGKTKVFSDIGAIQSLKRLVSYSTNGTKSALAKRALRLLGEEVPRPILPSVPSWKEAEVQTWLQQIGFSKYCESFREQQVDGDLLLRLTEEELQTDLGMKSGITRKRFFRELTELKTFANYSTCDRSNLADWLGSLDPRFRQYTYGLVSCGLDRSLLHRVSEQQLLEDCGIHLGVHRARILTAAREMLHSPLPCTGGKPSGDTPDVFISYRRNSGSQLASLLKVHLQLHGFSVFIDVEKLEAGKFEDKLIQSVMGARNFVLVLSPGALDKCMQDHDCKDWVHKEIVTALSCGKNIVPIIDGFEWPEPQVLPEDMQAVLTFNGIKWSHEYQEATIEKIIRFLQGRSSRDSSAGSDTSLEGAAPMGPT

CN(C(=O)C(Cl)Cl)c1ccc(OC(=O)c2ccco2)cc1
survival [1]: 6 (inactive) | parasite load remaining [2]: 89.8% (inactive) and 59.5% (inactive) | viability [2]: 98.9% and 106% | nuclear beta-catenin stimulation ([3]; at 10 µM): 16.4% (inactive) | nuclear beta-catenin stimulation ([3]; stimulation, at 2 µM): 2.6% | insulin secretion stimulation [4]: 0.3% (inactive) | viability decrease [5]: -11.8% (inactive) | tube area decrease [6]: 13.6% (inactive) | GLP1 secretion stimulation [7]: 0.9% (inactive) | inhibition of viability [8]: -9.5% (inactive) | viability decrease (inhibition) [9]: 4.3% (inactive) | viability decrease (inhibition) [10]: -2.6% (inactive) | red/green cell ratio (normalised) [11]: 1.01 (inactive) | normalised cell number [11, 20]: 0.98 | normalised cell number [11, 21]: 0.99 | fold change [12, 22]: 0.855 (inactive) and 0.819 (inactive) | fold change [12, 23]: 1.35 and 4.27 | cell count [12, 24]: 9270 and 10300 | cell count [12, 25]: 10800 and 12500 | z-score [13, 26]: 0.57 (inactive) | z-score [13, 27]: -0.472 | remaining NAD [14]: 10 nM (inactive)

CN1C(=O)OC(C)(C)C1=O
survival [1]: 8.08 (inactive) | parasite load remaining [2]: 83.9% (inactive) and 86.8% (inactive) and 50.6% (inactive) | viability [2]: 107% and 78.1% and 129% | nuclear beta-catenin stimulation ([3]; at 10 µM): 1.4% (inactive) | nuclear beta-catenin stimulation ([3]; stimulation, at 2 µM): -0.1% | insulin secretion stimulation [4]: 1% (inactive) | viability decrease [5]: 31.5% (inactive) | tube area decrease [6]: 13.2% (inactive) | GLP1 secretion stimulation [7]: -0.3% (inactive) | inhibition of viability [8]: 28% (inactive) | viability decrease (inhibition) [9]: 54.4% (active) | viability decrease (inhibition) [10]: 87.4% (active) | red/green cell ratio (normalised) [11]: 0.94 (inactive) | normalised cell number [11, 20]: 0.96 | normalised cell number [11, 21]: 0.9 | fold change [12, 22]: 0.862 (inactive) and 0.885 (inactive) | fold change [12, 23]: 1.14 and 3.65 | cell count [12, 24]: 9130 and 11500 | cell count [12, 25]: 10600 and 13000 | z-score [13, 26]: 0.482 (inactive) | z-score [13, 27]: -0.121 | remaining NAD [14]: 10 nM (inactive)

Nc1ccc2cc3ccc(N)cc3nc2c1
nuclear beta-catenin stimulation ([3]; at 10 µM): 164% (active) | nuclear beta-catenin stimulation ([3]; stimulation, at 2 µM): 9.1% | insulin secretion stimulation [4]: 24% (active) | viability decrease [5]: 42% (active) | tube area decrease [6]: -95.9% (inactive) | GLP1 secretion stimulation [7]: 11.8% (inactive) | inhibition of viability [8]: 104% (active) | viability decrease (inhibition) [9]: 106% (active) | viability decrease (inhibition) [10]: 45.9% (active) | red/green cell ratio (normalised) [11]: 0.58 (inactive) | normalised cell number [11, 20]: 0.74 | normalised cell number [11, 21]: 0.43 | fold change [12, 22]: 0.846 (inactive) and 0.958 (inactive) | fold change [12, 23]: 0.821 and 1.18 | cell count [12, 24]: 1150 and 2160 | cell count [12, 25]: 1360 and 2260 | z-score [13, 26]: 2.13 (active) | z-score [13, 27]: -2.97 | remaining NAD [14]: 10 nM (inactive) | inhibition ([15]; at 0.5 µM, stronger effect = higher value): -32.2% (inactive) | inhibition ([15]; measured here: combination with BGB IC20, at 0.005 µM): 13.5% | inhibition ([15]; measured here: combination with BGB IC40, at 0.005 µM): -11.3% | inhibition ([15]; measured here: combination with BGB IC40, at 0.05 µM): 22.5% | inhibition ([15]; measured here: combination with cisplatin, at 0.5 µM, stronger effect = higher value): -47.3% | inhibition ([15]; measured here: combination with cisplatin, at 5 µM, stronger effect = higher value): 91.6% | inhibition ([16]; BGB combo, at 5 µM): 96.4% | inhibition ([16]; at 0.5 µM): -6.06% (inactive) | inhibition ([16]; cisplatin combo, at 5 µM): 99.6% | inhibition ([16]; measured here: with BGB IC20 combination, at 0.5 µM): 5.24% | inhibition ([16]; measured here: with cisplatin IC20 combination, at 0.5 µM): -17.9% | inhibition ([16]; single agent, at 5 µM): 97.6% | inhibition ([17]; BGB IC20 combo, at 0.005 µM): -22.1% | inhibition ([17]; BGB IC40 combo, at 0.005 µM): -20.5% | inhibition ([17]; BGB IC40 combo, at 0.05 µM): 98.8% | inhibition ([17]; at 0.5 µM): -20.2% (inactive) | inhibition ([17]; cisplatin combo, at 0.05 µM): 98.8% | inhibition ([17]; cisplatin combo, at 0.5 µM): -22.1% | inhibition ([17]; cisplatin combo, at 5 µM): -11.1% | inhibition ([17]; measured here: 5 uM single agent, at 5 µM): -9.35% | inhibition ([18]; at 0.5 µM): -33.1% (inactive) | inhibition ([18]; measured here: with BGB IC20, at 0.5 µM): -40.6% | inhibition ([18]; measured here: with BGB IC20, at 5 µM): 79.3% | inhibition ([18]; measured here: with cisplatin IC20, at 0.5 µM): -43.3% | inhibition ([18]; measured here: with cisplatin IC20, at 5 µM): 99.3% | inhibition ([18]; single agent, at 5 µM): 84.4% | inhibition ([19]; at 0.5 µM): 7.24% (inactive) | inhibition ([19]; measured here: BGB combination, at 0.5 µM): -0.519% | inhibition ([19]; measured here: BGB combination, at 5 µM): 92.2% | inhibition ([19]; measured here: cisplatin combination, at 0.5 µM): -19.4% | inhibition ([19]; measured here: cisplatin combination, at 5 µM): 97.5%
